TrxR1 substrate = is turned over as a substrate by rat TrxR1; purified TrxR1 substrate turnover, NADPH consumption readout; Potency, µM (top dose mostly 114 µM), without a hit: top-dose activity change, negative = substrate turnover; 390,000 compounds, 0.01% hits; AID 588456; further: nearly all actives have a fitted effect of over 50% in size
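Rat TrxR1, dispensed at 90 nM, was prereduced with 400 uM NADPH (final) for 5 min at ~22 deg C, then incubated with compound 15 min before 400 uM selenite. A first-read NADPH fluorescence drop versus no-compound background flagged substrates.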
VDR inhibitor = inhibitors of human vitamin D receptor. P11473. VDR-SRC2-3 peptide fluorescence polarization, 2 h. Potency, µM, for inactives: max response, negative = inhibition, actives largely listed as inhibitors. 400,000 compounds, 0.93% hits
Target sequence (P11473 whole entry, looked up): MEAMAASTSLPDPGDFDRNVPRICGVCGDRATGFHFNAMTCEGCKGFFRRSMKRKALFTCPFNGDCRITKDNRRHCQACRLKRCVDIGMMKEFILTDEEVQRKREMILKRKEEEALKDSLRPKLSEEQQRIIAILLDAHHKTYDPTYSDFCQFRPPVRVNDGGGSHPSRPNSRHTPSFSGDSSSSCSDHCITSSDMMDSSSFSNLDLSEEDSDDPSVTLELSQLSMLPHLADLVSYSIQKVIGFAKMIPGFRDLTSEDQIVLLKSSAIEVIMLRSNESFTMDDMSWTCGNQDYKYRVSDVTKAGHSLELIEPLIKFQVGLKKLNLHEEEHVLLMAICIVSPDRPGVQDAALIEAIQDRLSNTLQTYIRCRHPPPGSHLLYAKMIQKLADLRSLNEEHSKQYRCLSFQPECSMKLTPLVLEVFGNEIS
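Two reagent solutions held at 4 deg C in the dark were dispensed, compounds pinned at 23 nl, and the mixture incubated 2 h at room temperature. Read-out: fluorescence polarization of VDR–SRC2-3 peptide binding.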
IDH1 R132H inh = blocks human mutant IDH1 R132H enzyme; O75874; IDH1-R132H enzyme, NADPH consumption, diaphorase/resazurin fluorescence; Potency, µM (highest dose often 76.6 µM), for the others: at the top dose activity change, negative = inhibition, actives largely listed as inhibitors; 390,000 compounds, 0.093% hits; further: nearly all actives have a fitted effect of over 65% in size
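IDH1-R132H (0.5 ug/mL) preincubated 30 min with compound, then NADPH (0.016 mM) and alpha-KG (2 mM) added; 80 min at RT, pH 7.5. Remaining NADPH coupled via diaphorase/resazurin to fluorescence (540/590 nm); concentration-response curves normalized to no-enzyme control.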
PLK1 PBD inh = blocks phosphopeptide binding to human PLK1 polo-box domain. Potency, µM, inactives show max response, negative = inhibition, usual class: inhibitors. P53350. Plk1 PBD binding of FITC phosphopeptide, fluorescence polarization. 360,000 compounds, 2.8% hits; further: series mostly up to about 57 µM; nearly all actives have a fitted effect of over 65% in size
Sfp PPTase inh = inhibitors of Bacillus subtilis Sfp phosphopantetheinyl transferase. Q9F4F7. 310,000 compounds, 3.5% hits. Biochemical Sfp PPTase activity, qHTS. Potency, µM, inactives show largest response in the series, negative = inhibition, usual class: inhibitors;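 further: the enzyme is Sfp with the accession as filed and its product quenches rhodamine fluorescence; 0% = enzyme reaction without inhibitor and -100% = no enzyme wells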
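Step 1, compound plus 15 nM Sfp-PPTase, 15 min, room temperature. Step 2, add rhodamine-CoA (5 uM) and BHQ-2-YbbR (12.5 uM). Step 3, read 525/598 nm fluorescence at 0 and 30 min.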
TrxR1 inh = rat TrxR1 inhibition. 390,000 compounds, 1% hits. O89049. AID 588453. Potency, µM (highest dose often 114 µM), for inactives: top-dose activity change, negative = inhibition, hits mostly inhibitors. recombinant rTrxR1, NADPH fluorescence consumption, selenite substrate; further: nearly all actives have a fitted effect of over 65% in size
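Rat TrxR1 (90 nM in the dispensed reagent) was pre-reduced with 400 uM NADPH for 5 min at room temperature, then incubated with compound for 15 min. After 400 uM selenite was added, NADPH fluorescence (Ex 340/Em 450 nm) was followed for 8 min.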
Active calls of the source: *; ? = inconclusive; / = no result given; [ ] = remark or other dose. Only some compounds are listed: those with a hit (about 5.2% of all), similar ones and a draw of the others. The call rests on the fitted dose curve; in most records, active means well fitted curve in the direction sought with a large enough effect; inconclusive means small, poorly fitted or top-dose-only effect, or another doubt; inactive means no such curve, though single readings can be large; an effect the other way counts as inactive or inconclusive. Unless noted, on the % scale 0 is the no-effect control and ±100 the full control effect; potency means the concentration at half of the fitted maximal effect.

SMILES	TrxR1 substrate	VDR inhibitor	IDH1 R132H inh	PLK1 PBD inh	Sfp PPTase inh	TrxR1 inh
CC(=O)Nc1ccc(SCc2c(C)noc2C)cc1	3.6%	-12.5%	-3.2%	21.2µM*	10.9%	57.5%
COc1ccc2c(c1)CCC1C2=NN(/C(C)=C\C(C)=O)C1c1ccc(F)cc1 (configuration not stated)	-1.8%	?	11.9%	11.9µM*	44.7µM*	?
CSc1ccc(-c2sc(Nc3cccc4ccccc34)n[n+]2-c2ccccc2)cc1	-5.4%	79.4µM*	12.1%	?	50.1µM*	14.6%
COc1ccc(-c2noc(-c3ccc(NC4CCCC4)c([N+](=O)[O-])c3)n2)cc1	-0.2%	6.8%	4.8%	/	/	5.4%
CC(C)CC(=O)N1CCN(C(=O)c2ccco2)CC1	3.2%[57.1 µM]	-14.0%	-1.3%	-4.8%	18.3%	17.4%[57.1 µM]
COC(c1ccccc1Br)C(C)/C=C/CCO (configuration not stated)	/	/	/	/	4.8%	/
O=C(Nc1ccccc1C(=O)O)c1cccc(S(=O)(=O)Nc2ccc(Br)cc2)c1	-2.1%	-23.3%	-6.2%	?	15.7%	6.2%
O=C(c1cc(C(F)(F)F)cc(C(F)(F)F)c1)N1CCC2(CCCN(Cc3nccs3)C2)CC1	/	?	/	/	21.5%	/
O=C(CCN1CCCCC1)c1ccccc1	10.4%[2.29 µM]	-9.6%	2.5%	15µM*	2.4%	?
CCOC(=O)c1sc(N)nc1-c1ccccc1	-3.6%	?	0.8%	26.7µM*	-8.5%	14.8%
CCN(C(=O)CCS(=O)(=O)c1cc(Br)cc2c1N(C(=O)C1CC1)CC2)c1cccc(C)c1	-7.7%	-6.4%	0.0%	/	/	-5.2%
CCOC(=O)/C=C/c1cc(F)ccc1O	/	/	/	-4.0%	/	/
CC(Oc1ccccc1)C(=O)Nc1nnc(S(=O)(=O)Nc2ccccc2)s1 (configuration not stated)	-3.6%	-8.0%	-4.6%	-1.3%	33.1%	2.5%
Cc1oc(-c2cccs2)nc1CS(=O)CC(=O)NCCc1ccccc1 (configuration not stated)	11.4%[57.1 µM]	?	-3.6%	?	-8.5%	5.62µM*
CCCCNC(=O)CS(=O)Cc1nc(-c2cccs2)oc1C (configuration not stated)	5.2%[57.1 µM]	-24.1%	4.7%	?	12.3%	6.31µM*
C#CC(C)OC(=O)Nc1cccc(Cl)c1 (configuration not stated)	/	-2.0%	/	/	1.0%	/
COc1cc(NS(=O)(=O)c2ccc(NC(=S)NC(=O)/C=C/c3ccc(OC)c(OC)c3)cc2)ncn1	-9.4%[57.1 µM]	-27.8%	?	13.4µM*	-9.3%	-8.3%[57.1 µM]
CC1CCCC(C)N1CCCNC(=O)C(=O)Nc1ccc2nc3n(c(=O)c2c1)CCCCC3 (configuration not stated)	-6.4%	-29.2%	0.0%	26.7µM*	16.9%	-8.2%
CCCCc1cc(=O)oc2cc(C)cc(OC(C)C(=O)NCc3ccccn3)c12 (configuration not stated)	56.3%	10.6%	2.7%	1.5%	11.0%	26.7%
CCN(CC)CCC(c1ccc(OC)cc1)c1c(OC)cc(OC)c2c(C)cc(=O)oc12 (configuration not stated)	2.0%	-13.6%	/	/	-19.2%	-7.8%
CC(=O)N1c2ccc(S(=O)(=O)N3CCC(C(=O)Nc4cccc(C)c4C)CC3)cc2CC1C (configuration not stated)	4.9%	-29.5%	-4.2%	23.8µM*	19.0%	22.1%
CCOC(=O)c1c(NC(=O)c2cccs2)sc(C(=O)N2CCOCC2)c1C	26.3%	20.3%	5.6%	-13.1%	/	26.4%
CC[C@H](C)[C@H]1CNC(=S)N1CC1CCN(CCCC2CCCC2)CC1	-2.9%	-20.4%	1.2%	-7.8%	/	12.6%
COc1ccccc1NC(=O)c1c(NC(=O)COc2ccccc2)sc2c1CCCCC2	-3.9%	-14.3%	-21.2%	/	/	7.6%
COc1ccc(C(=O)CCN2CCc3cc(OC)c(OC)cc3C2)cc1	-5.5%[57.1 µM]	?	1.0%	26.7µM*	-10.2%	0.891µM*
Cc1nnc(SCc2cc(=O)n3c(C)cccc3n2)s1	1.3%[57.1 µM]	6.6%	-4.2%	/	/	12.7%[57.1 µM]
O=C(O)c1ccc(C[n+]2c(-c3ccccc3)csc2Nc2ccccc2)cc1	-0.1%	-17.7%	-21.2%	?	5.5%	5.8%
CN1CCN(CC(=O)Nc2nnc(-c3cccs3)s2)CC1	5.2%	12.6%	1.4%	1.0%	-0.9%	-24.6%
COc1ccc(-c2nc3c(=O)n(C)c(=O)nc-3n(C)n2)cc1	?	-20.3%	/	/	/	?
